Measurements published in PubChem BioAssay (Tox21).
Results filed as inconclusive are left out. Activity calls are given as the source filed them. Unless noted, calls follow the shape of the dose curve; as a rule, active = well fitted curve in the direction sought with a large enough effect in the repeat runs; inconclusive = weak or mixed curves; inactive = no such curve, though single readings can be large; an effect the other way counts as inactive or inconclusive.

Assays:
[1] = qHTS assay to identify small molecule agonists of the RXR signaling pathway - cell viability counter screen (AID 1159529); also: series mostly up to about 77 µM; % is scaled to controls: 0 for no effect and ±100 for the full control effect; nearly all actives have a fitted effect of over 50% in size
Outline: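 Luminescence from CellTiter-Glo (30 min, RT) measured viability in the same wells as the beta-lactamase reporter readout. Cells: GeneBLAzer RXR-alpha HEK 293T, 2% charcoal-stripped FBS. Compound exposure 16 hr, 37 C.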

[2] = qHTS assay to identify small molecule antagonists of the retinoid acid receptor (RAR) signaling pathway - cell viability counter screen (AID 1159551); also: % is scaled to controls: 0 for no effect and ±100 for the full control effect; nearly all actives have a fitted effect of over 35% in size
Outline: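 Cytotoxicity counter screen in C3RL4 cells: 6 h compound exposure with 1 uM retinol (final), viability from cellular ATP by luminescence.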

[3] = qHTS assay to identify small molecule antagonists of the estrogen related receptor (ERR) signaling pathway from Tox21 library - cell viability counter screen (AID 1224834); also: nearly all actives have a fitted effect of over 30% in size; also: potency is read from the fitted curve at half-maximal effect; as to viability change, negative = cytotoxic: % is scaled to controls: 0 for no effect and ±100 for the full control effect
Outline: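 Cytotoxicity of test substances is gauged in the same ERR cells used for the antagonist screen, after 17.5 h of compound treatment at 37 C, by CellTiter-Fluor fluorescence measured after 30 min.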

[4] = biological target: Luciferin 4-monooxygenase (Photinus pyralis) (UniProt P08659); experiment: qHTS assay to identify small molecule inhibitors of firefly luciferase (AID 1224835); also: nearly all actives have a fitted effect of over 25% in size; also: potency is read from the fitted curve at half-maximal effect; as to activity change, negative = inhibition: series mostly up to about 120 µM; % is scaled to controls: 0 for no effect and ±100 for the full control effect
Chain of Luciferin 4-monooxygenase (Photinus pyralis) (P08659 whole entry, looked up): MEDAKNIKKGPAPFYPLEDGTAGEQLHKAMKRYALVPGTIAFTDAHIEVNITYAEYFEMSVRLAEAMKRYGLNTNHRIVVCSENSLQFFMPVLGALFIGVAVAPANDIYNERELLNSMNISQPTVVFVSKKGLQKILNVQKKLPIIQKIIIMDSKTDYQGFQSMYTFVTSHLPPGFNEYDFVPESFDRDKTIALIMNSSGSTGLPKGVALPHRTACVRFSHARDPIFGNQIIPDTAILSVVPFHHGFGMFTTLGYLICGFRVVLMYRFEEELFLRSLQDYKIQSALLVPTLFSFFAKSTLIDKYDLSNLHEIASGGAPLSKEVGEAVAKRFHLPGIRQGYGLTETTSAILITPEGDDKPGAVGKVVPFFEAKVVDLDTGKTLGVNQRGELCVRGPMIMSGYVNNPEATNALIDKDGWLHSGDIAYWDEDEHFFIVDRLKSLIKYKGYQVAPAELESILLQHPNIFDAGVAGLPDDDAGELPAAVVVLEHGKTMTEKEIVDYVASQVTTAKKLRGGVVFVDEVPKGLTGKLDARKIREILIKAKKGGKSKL
Outline: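 Quantitative HTS format; KM concentrations of both substrates. Purified P. pyralis FLuc activity quantified from luminescence images.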

[5] = qHTS assay to identify small molecule agonists of the constitutive androstane receptor (CAR) signaling pathway - cell viability counter screen (AID 1224836); also: series mostly up to about 92 µM; % is scaled to controls: 0 for no effect and ±100 for the full control effect; nearly all actives have a fitted effect of over 45% in size
Outline: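 Viability read-out: CellTiter-Fluor fluorescence after 23 h compound exposure at 37 C/5% CO2 in double-stable HepG2-CYP2B6-hCAR cells, with PK11195 present at 0.75 uM final; compounds tested in 15-point titration.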

[6] = qHTS assay to identify small molecule antagonists of the constitutive androstane receptor (CAR) signaling pathway - cell viability counter screen (AID 1224837); also: series mostly up to about 92 µM; % is scaled to controls: 0 for no effect and ±100 for the full control effect; nearly all actives have a fitted effect of over 45% in size
Outline: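 Multiplexed cytotoxicity read-out for the CAR antagonist screen: double-stable HepG2-CYP2B6-hCAR cells co-treated with 50 nM CITCO (final) and compound over 15 concentrations, incubated 23 hr, then assessed by CellTiter-Fluor fluorescence.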

[7] = biological target: Nuclear receptor subfamily 1 group I member 3 (Homo sapiens) (UniProt Q14994); experiment: qHTS assay to identify small molecule antagonists of the constitutive androstane receptor (CAR) signaling pathway (AID 1224838); also: % is scaled to controls: 0 for no effect and ±100 for the full control effect; nearly all actives have a fitted effect of over 40% in size
Chain of Nuclear receptor subfamily 1 group I member 3 (Homo sapiens) (Q14994 whole entry, looked up): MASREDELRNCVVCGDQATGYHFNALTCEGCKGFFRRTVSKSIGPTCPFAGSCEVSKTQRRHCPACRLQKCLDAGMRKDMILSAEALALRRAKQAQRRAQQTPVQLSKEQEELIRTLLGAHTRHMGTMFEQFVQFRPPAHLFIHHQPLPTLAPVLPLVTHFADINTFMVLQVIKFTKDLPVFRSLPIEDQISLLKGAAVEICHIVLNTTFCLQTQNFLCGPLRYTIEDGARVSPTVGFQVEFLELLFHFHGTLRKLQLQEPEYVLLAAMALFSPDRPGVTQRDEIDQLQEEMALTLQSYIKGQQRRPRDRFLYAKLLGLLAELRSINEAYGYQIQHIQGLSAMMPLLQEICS
Outline: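 Compounds were titrated across 15 concentrations onto HepG2 cells double-stably expressing hCAR and a CYP2B6-2.2kb reporter, together with 50 nM CITCO (final). After 24 h at 37 C, luciferase activity was measured by luminescence.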

[8] = biological target: Nuclear receptor subfamily 1 group I member 3 (Homo sapiens) (UniProt Q14994); experiment: qHTS assay to identify small molecule agonists of the constitutive androstane receptor (CAR) signaling pathway (AID 1224839); also: nearly all actives have a fitted effect of over 15% in size; also: potency is read from the fitted curve at half-maximal effect
Outline: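 Luminescence read-out (ONE-Glo, 30 min, room temperature) from double-stable HepG2-CYP2B6-hCAR cells exposed 24 h to 15-point compound series in presence of 0.75 uM PK11195 final.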

[9] = qHTS assay to identify small molecule antagonists of the estrogen related receptor signaling pathway with the pleiotropic PPARgamma coactivator (PGC) from Tox21 10K library - cell viability counter screen (AID 1224840; active = well fitted cell-killing curve with a large enough effect in the repeat runs, not every such curve was filed as active; also: % is scaled to controls: 0 for no effect and ±100 for the full control effect; nearly all actives have a fitted effect of over 40% in size)
Outline: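 Step one, plate 2,000 PGC/ERR cells per well; step two, incubate 6 h at 37 C/5% CO2; step three, pin-transfer compounds; step four, incubate 17.5 h; step five, add CellTiter-Fluor and read fluorescence after 30 min.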

[10] = qHTS assay to identify small molecule antagonists of the retinoic acid receptor (RAR) signaling pathway (AID 1159552; also: % is scaled to controls: 0 for no effect and ±100 for the full control effect; nearly all actives have a fitted effect of over 50% in size)
Outline: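 Luminescence from a RARE luciferase reporter in C3RL4 cells served as read-out. Cells received compounds together with 1 uM final retinol and incubated 6 hr at 37 C before detection reagent was added for 30 min at room temperature.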

[11] = qHTS assay to identify small molecule agonists of the retinoic acid receptor (RAR) signaling pathway (AID 1159553); also: potency is read from the fitted curve at half-maximal effect
Outline: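 Agonist activity was scored in C3RL4 cells bearing a retinoic acid response element luciferase construct. Cells were treated with compounds for 6 hr at 37 C, and luciferase signal was measured as luminescence.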

[12] = qHTS assay to identify small molecule antagonists of the estrogen related receptor signaling pathway with the pleiotropic PPARgamma coactivator (PGC) from Tox21 10K library (AID 1224841; call rule not given here; also: series mostly up to about 92 µM; % is scaled to controls: 0 for no effect and ±100 for the full control effect; actives are mostly falling curves and most rising ones were filed inactive; nearly all actives have a fitted effect of over 50% in size)
Outline: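 Antagonism in this quantitative HTS is taken from loss of luciferase signal in PGC/ERR cells. Cells (2,000/well) are treated with compounds in DMSO after a 6 h settling period and read by One-Glo luminescence after 18 h.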

[13] = qHTS assay to identify small molecule antagonists of the estrogen related receptor (ERR) signaling pathway (AID 1224819; also: potency is read from the fitted curve at half-maximal effect; nearly all actives have a fitted effect of over 50% in size)
Outline: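 Compounds dissolved in DMSO were pin-transferred onto ERR cells that had been plated 6 h earlier, and cells were then incubated 18 h at 37 C; signal was luciferase luminescence via One-Glo.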

[14] = qHTS assay to identify small molecule agonists of the estrogen related receptor (ERR) signaling pathway (AID 1224820); also: % is scaled to controls: 0 for no effect and ±100 for the full control effect
Outline: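 Quantitative HTS of the LOPAC library used NTP ERR reporter cells treated 18 h at 37 C. Signal is luminescence after One-Glo addition and a 30 min room-temperature incubation.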

[15] = qHTS assay to identify small molecule agonists of the estrogen related receptor signaling pathway with the pleiotropic PPARgamma coactivator (PGC) (AID 1224823); also: % is scaled to controls: 0 for no effect and ±100 for the full control effect
Outline: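 Cell-based luciferase assay in the NTP-supplied PGC/ERR line, 2,000 cells/well; 18 h compound exposure at 37 C, luminescence after One-Glo.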

[16] = qHTS assay to identify small molecule agonists of the estrogen related receptor signaling pathway with the pleiotropic PPARgamma coactivator (PGC) from Tox21 10K library (AID 1224842); also: % is scaled to controls: 0 for no effect and ±100 for the full control effect; nearly all actives have a fitted effect of over 15% in size
Outline: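 PGC/ERR reporter cells (NTP line) were seeded 2,000 per well, rested 6 h at 37 C/5% CO2, then pin-dosed with compounds in DMSO for 18 h at 37 C; luciferase read by One-Glo luminescence after 30 min at room temperature.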

CCc1cnc(C(=O)O)c(C(=O)O)c1
inactive: Potency [1] | outcome [2] | Potency [3] | Potency [4] | Potency [5] | Potency [6] | Potency [7] | Potency [8] | Potency [9]

CC(=O)OCC(=O)[C@@]1(O)CC[C@H]2[C@@H]3CCC4=CC(=O)C=C[C@]4(C)[C@@]3(F)[C@@H](O)C[C@@]21C
inactive: Potency [1] | outcome [2] | Potency [3] | Potency [4] | Potency [5] | Potency [6] | Potency [8] | Potency [9]

O=C(Cl)c1cc(Cl)cc(Cl)c1
inactive: Potency [1] | outcome [2] | Potency [3] | Potency [4] | Potency [5] | Potency [7] | Potency [8] | Potency [9]

CCn1nc(Cc2ccccc2)cc1C1CCN(C[C@H]2C[C@H](N(C)[C@@H](C(=O)O)C(C)C)C[C@@H]2c2cccc(F)c2)CC1
inactive: outcome [2] | outcome [10] | Potency [11] | Potency [4] | Potency [5] | Potency [7] | Potency [8] | Potency [12]

COC=O
inactive: activity change, negative = cytotoxicity [2] 0.256% [at 8.39 µM] | activity, negative = inhibition [10] -0.361% [at 8.39 µM] | activation [11] 3.97% [at 8.36 µM] | viability change, negative = cytotoxic [3] 0.652% [at 8.39 µM] | activity change, negative = inhibition [4] -0.731% [at 10.5 µM] | viability change, negative = cytotoxic [5] -8.98% [at 8.39 µM] | activity change, negative = cytotoxicity [6] -19.2% [at 8.39 µM] | activity, negative = inhibition [7] 0.829% [at 8.39 µM] | activation [8] -2.43% [at 8.39 µM] | activity, negative = inhibition [12] 9.85% [at 8.39 µM]

Cc1nc2sccn2c(=O)c1CCN1CCC(=C(c2ccc(F)cc2)c2ccc(F)cc2)CC1
inactive: outcome [2] | outcome [10] | Potency [11] | outcome [14] | outcome [15] | Potency [3] | Potency [4] | Potency [5] | Potency [6] | Potency [8] | Potency [9] | Potency [16]
active: Potency [13] 19.6 µM

COc1ccc(C(=O)Nc2ccccc2)cc1[N+](=O)[O-]
active: Potency [11] 30.9 µM | Potency [8] 30.9 µM
inactive: outcome [2] | outcome [10] | Potency [5] | Potency [7] | Potency [9]

Cc1ccc(NC(=O)c2ccc(CN3CCN(C)CC3)cc2)cc1Nc1nccc(-c2cccnc2)n1
inactive: Potency [1] | outcome [2] | Potency [7] | Potency [9]
active: Potency [3] 23.7 µM | Potency [8] 13.3 µM

O=C(O)c1ccc2c(c1)nc(C(=O)NC1CCN(C3CC3)CC1)n2Cc1cc(-c2ccc(Cl)s2)on1
inactive: activity change, negative = cytotoxicity [2] 0.727% [at 19 µM] | viability change, negative = cytotoxic [3] -4.05% [at 19 µM] | activity change, negative = inhibition [4] -1.8% [at 23.6 µM] | viability change, negative = cytotoxic [5] 0.0204% [at 19 µM] | activity change, negative = cytotoxicity [6] 10.8% [at 19 µM] | activity, negative = inhibition [7] 19.9% [at 19 µM] | activation [8] -1.53% [at 19 µM] | viability change, negative = cytotoxic [9] -11.5% [at 19 µM]

O=C(O)c1ccccc1-n1cc(C(=O)O)c(=O)c2cc(Nc3c(F)cc(F)cc3Cl)c(Cl)cc21
inactive: outcome [2] | outcome [10] | Potency [11] | Potency [3] | Potency [4] | Potency [5] | Potency [6] | Potency [7] | Potency [8]

O=Cc1ccc(Cl)c([N+](=O)[O-])c1
inactive: Potency [1] | outcome [2] | Potency [4] | Potency [5] | Potency [6] | Potency [7] | Potency [8]

CCCCCCOC(=O)c1ccccc1
active: Potency [4] 15.9 µM
inactive: outcome [2] | outcome [10] | Potency [11] | Potency [3] | Potency [5] | Potency [6] | Potency [7] | Potency [8] | Potency [9] | Potency [12]

COC(=O)Cc1cccc2ccccc12
active: Potency [8] 34.4 µM
inactive: Potency [1] | outcome [2] | Potency [4] | Potency [5] | Potency [6] | Potency [7]
